The record followed here is PubChem BioAssay (NCATS).

The structures appear in SMILES notation. Results filed as inconclusive are left out. Activity calls are given as the source filed them. Unless noted, calls follow the shape of the dose curve; as a rule, active = well fitted curve in the direction sought with a large enough effect; inconclusive = small, poorly fitted or top-dose-only effect, or another doubt; inactive = no such curve, though single readings can be large; an effect the other way counts as inactive or inconclusive.

Test [1] is described as follows: qHTS assay for small molecule agonists of the antioxidant response element (ARE) signaling pathway measured by Nrf2-dependant transcriptional activity - cell viability counter screen (AID 720653; active = well fitted curve in the direction sought with a large enough effect in the repeat runs; an effect the other way counts as inactive or inconclusive; also: % is scaled to controls: 0 for no effect and ±100 for the full control effect). Particulars: ARE-bla HepG2 viability, CellTiter-Glo ATP luminescence, 16 h; max response: stronger effect = lower value. A digest of the protocol:
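ARE-bla HepG2 cells treated with compounds for 16 h at 37C; this counter screen measures viability as intracellular ATP by CellTiter-Glo luminescence after 30 min at room temperature.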

The nature of test [2]: qHTS Assay for Identifying Gametocytocidal Compounds (AID 743244).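 Also: % is scaled to controls: 0 for no effect and ±100 for the full control effect; actives lower the fluorescent signal which means gametocytes are killed.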 Particulars: P. falciparum 3D7 stage III-V gametocytes, alamarBlue, 72 h; max response: stronger effect = lower value. Put shortly: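 Compounds are pinned into medium, gametocytes (stage III–V, 3D7, 20,000 cells/well) added, and plates held 72 h at 37 °C in 5% CO2. AlamarBlue follows for 24 h before fluorescence reading.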

A short description of test [3]: qHTS assay for cell viability of HEK293 cells (AID 743288). Also: % is scaled to controls: 0 for no effect and ±100 for the full control effect; nearly all actives have a fitted effect of over 50% in size. Particulars: ATP luminescence (CellTiter-Glo), 18 h; max response: stronger effect = lower value. Put shortly: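 HEK293 parental, 2,000 cells/well; ≥5 h pre-incubation 37 C; pintool compound addition; 18 h, 37 C; CellTiter-Glo 30 min RT; luminescence read.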
A short description of test [4]: qHTS assay for cell viability of the p53RE-bla HCT-116 cell line (AID 743292). Also: % is scaled to controls: 0 for no effect and ±100 for the full control effect; nearly all actives have a fitted effect of over 55% in size. Put shortly: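 HCT-116 p53RE-bla cells seeded 4,000/well; 5 h at 37 C; compound (DMSO) added; 16 h at 37 C; CellTiter-Glo added, 30 min RT; luminescence read.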
Test [5] can be described thus: qHTS profiling of the MIPE4 collection as inhibitors of Plasmodium falciparum (3D7) proliferation (AID 743344; call rule not given here;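 also: scaled between DMSO vehicle wells and 0.29 µM artemisinin as full inhibition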). Conditions: P. falciparum 3D7 in erythrocytes, SYBR Green DNA fluorescence, 72 h; at 28.5 µM (top of the series) unless noted. Put shortly:
(§1)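 Erythrocytes infected with P. falciparum (0.3% parasitemia, 2.5% hematocrit) incubated with compounds 72 h at 37 C, 5% CO2. Lysis with saponin/Triton buffer containing SYBR Green I, overnight at room temperature in the dark; DNA fluorescence (485/535 nm) normalised to 0.29 uM artemisinin and DMSO.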

Test [6] in a line: qHTS profiling of the MIPE4 collection as inhibitors of Plasmodium falciparum (DD2) proliferation (AID 743345; call rule not given here). Conditions: P. falciparum Dd2 in erythrocytes, SYBR Green DNA, 72 h; at 28.5 µM (top of the series) unless noted. A digest of the protocol: as §1
Test [7] is described as follows: qHTS profiling of the MIPE4 collection as inhibitors of Plasmodium falciparum (DD2) proliferation (Rep 2) (AID 743346; call rule not given here). Particulars: P. falciparum Dd2 in erythrocytes, SYBR Green DNA, 72 h; at 28.5 µM (top of the series) unless noted. Put shortly:
as §1

A short description of test [8]: qHTS profiling of the MIPE4 collection as inhibitors of Plasmodium falciparum (HB3) proliferation (AID 743347; call rule not given here;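 also: plate controls were DMSO vehicle wells for no effect and artemisinin wells for full effect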). Particulars: P. falciparum HB3 in erythrocytes, SYBR Green DNA, 72 h; at 28.5 µM (top of the series) unless noted. A digest of the protocol: as §1
Test [9] can be described thus: High-throughput drug toxicity screening in the BPDCN cell line Gen2.2 (AID 1224824; call rule not given here;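 also: cells exposed to compounds for 48 h before reading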). Conditions: Gen2.2 BPDCN cells; at 45.8 µM (top of the series) unless noted. A digest of the protocol:
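Seed 500 exponentially growing Gen2.2 cells/well; add compounds by pin tool; incubate 48 h, 37 °C, 5% CO2; add CellTiter-Glo, 15 min RT; read luminescence. % activity vs DMSO (100%) and bortezomib (0%).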

The nature of test [10]: High-throughput drug toxicity screening in the BPDCN cell line Cal-1 (AID 1224825; call rule not given here). Particulars: Cal-1 BPDCN cell viability, qHTS; at 45.8 µM (top of the series) unless noted. A digest of the protocol:
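Cal-1 cells, 500 per well in phenol-red-free RPMI with 10% FBS, exposed to compounds for 48 hours at 37C, 5% CO2. Viability read by CellTiter-Glo luminescence; percent activity normalized to DMSO (100%) and 9.2 uM bortezomib final (0%).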

Test [11] is described as follows: qHTS assay for measurement of the activity of small molecule inhibitors on Zika virus induced Caspase-3 activity in human iPSC derived neural progenitor cells (hNPCs) (AID 1224857). Also: nearly all actives have a fitted effect of over 65% in size. Also: potency is read from the fitted curve at half-maximal effect. A digest of the protocol:
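Pretreat hNPCs with compound 1 h; infect ZIKV 2 FFU/cell; 6 h 37 C, 5% CO2; Caspase-Glo 3/7, 30 min RT; luminescence; normalize to no-virus and virus-only wells.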

The nature of test [12]: qHTS assay for measurement of the activity of small molecule inhibitors on Zika virus induced Caspase-3 activity in human astrocytoma cells (AID 1224859).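 Also: plate controls were ZIKV-infected untreated cells for no effect and uninfected cells for full effect.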 A digest of the protocol:
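Human SNB-19 astrocytoma cells in RPMI 1640 with 10% FBS receive compound one hour ahead of Zika virus at 2 FFU/cell. After 6 h infection, caspase-3/7 activity is detected by Caspase-Glo luminescence.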

A short description of test [13]: qHTS Screen of the MIPE 4.0 Collection Against Ewings Sarcoma (RDES) (AID 1259252). Also: nearly all actives have a fitted effect of over 35% in size. Also: potency is read from the fitted curve at half-maximal effect. A digest of the protocol:
(§2)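 Viability screen: 48 h incubation at 37C, 95% humidity, 5% CO2 with serially titrated compound, followed by CellTiter-Glo readout.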

Test [14] in a line: qHTS Screen of the MIPE 4.0 Collection Against Ewings Sarcoma (TC71) (AID 1259253). Also: nearly all actives have a fitted effect of over 40% in size. Also: potency is read from the fitted curve at half-maximal effect. A digest of the protocol: as §2
The nature of test [15]: qHTS Screen of the MIPE 4.0 Collection Against Ewings Sarcoma (EW8) (AID 1259255). Also: nearly all actives have a fitted effect of over 35% in size. Also: potency is read from the fitted curve at half-maximal effect.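 As to viability: 100% = DMSO-treated cells and 0% = medium-only wells without cells.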 Put shortly:
as §2

The target in test [16] is T1, Hexokinase-4 (Homo sapiens) + Glucokinase regulatory protein (Homo sapiens) (UniProt P35557+Q14397). The test is described as follows: qHTS assay for inhibitors of recombinant human GCK-GKRP interaction: Diaphorase-coupled assay (AID 743205). A digest of the protocol:
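25 mM Hepes pH 7.6, 5 mM glucose, 0.4 mM ATP, 4 U/ml G6PDH; 10 nM each GST-GCK/FLAG-GKRP. Kinetic fluorescence read, 1/min × 30 min. Normalized: DMSO ± enzyme = max/min.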

For test [17], the target named is T1, Hexokinase-4 (Homo sapiens) + Glucokinase regulatory protein (Homo sapiens). The test is described as follows: qHTS assay for inhibitors of recombinant human GCK-GKRP interaction: ADP-Glo assay (AID 743206).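 Also: plate controls were DMSO plus enzyme for no effect and no enzyme for full effect.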 A digest of the protocol: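 GST-GCK and FLAG-GKRP (15 nM each in the dispensed mix, with 2 uM S6P) react with 0.4 mM ATP and 5 mM glucose (final) in Hepes pH 7.6 for 60 min at room temperature. ADP is measured by ADP-Glo luminescence.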

Test [18] shares this target. The test is described as follows: qHTS assay for inhibitors of recombinant human GCK-GKRP interaction: HTRF assay (AID 743207).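 Also: 0% = DMSO with GCK present and -100% = DMSO wells lacking GCK.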 A digest of the protocol:
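5 nM GST-GCK + 5 nM FLAG-GKRP + 2 uM S6P, pH 7.1 buffer (25 mM Hepes, 2 mM MgCl2, 25 mM KCl, 1 mM DTT, Tween/BSA); pin-transferred cpd; anti-FLAG XL665/anti-GST K; 60 min RT; HTRF.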

T1 sequence (P35557 whole entry, looked up): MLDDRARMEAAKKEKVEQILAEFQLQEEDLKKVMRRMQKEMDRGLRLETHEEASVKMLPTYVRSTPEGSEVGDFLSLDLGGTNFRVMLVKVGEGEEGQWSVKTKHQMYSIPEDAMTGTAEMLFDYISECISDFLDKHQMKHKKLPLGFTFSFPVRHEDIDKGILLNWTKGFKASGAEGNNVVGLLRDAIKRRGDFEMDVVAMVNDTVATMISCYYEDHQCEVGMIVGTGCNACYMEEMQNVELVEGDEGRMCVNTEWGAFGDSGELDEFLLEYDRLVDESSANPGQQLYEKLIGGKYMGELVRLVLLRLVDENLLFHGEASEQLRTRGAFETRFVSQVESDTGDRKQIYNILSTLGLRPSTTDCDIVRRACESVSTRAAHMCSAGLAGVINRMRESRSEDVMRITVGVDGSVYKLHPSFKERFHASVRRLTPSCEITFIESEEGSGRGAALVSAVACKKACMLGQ
T1 sequence (Q14397 whole entry, looked up): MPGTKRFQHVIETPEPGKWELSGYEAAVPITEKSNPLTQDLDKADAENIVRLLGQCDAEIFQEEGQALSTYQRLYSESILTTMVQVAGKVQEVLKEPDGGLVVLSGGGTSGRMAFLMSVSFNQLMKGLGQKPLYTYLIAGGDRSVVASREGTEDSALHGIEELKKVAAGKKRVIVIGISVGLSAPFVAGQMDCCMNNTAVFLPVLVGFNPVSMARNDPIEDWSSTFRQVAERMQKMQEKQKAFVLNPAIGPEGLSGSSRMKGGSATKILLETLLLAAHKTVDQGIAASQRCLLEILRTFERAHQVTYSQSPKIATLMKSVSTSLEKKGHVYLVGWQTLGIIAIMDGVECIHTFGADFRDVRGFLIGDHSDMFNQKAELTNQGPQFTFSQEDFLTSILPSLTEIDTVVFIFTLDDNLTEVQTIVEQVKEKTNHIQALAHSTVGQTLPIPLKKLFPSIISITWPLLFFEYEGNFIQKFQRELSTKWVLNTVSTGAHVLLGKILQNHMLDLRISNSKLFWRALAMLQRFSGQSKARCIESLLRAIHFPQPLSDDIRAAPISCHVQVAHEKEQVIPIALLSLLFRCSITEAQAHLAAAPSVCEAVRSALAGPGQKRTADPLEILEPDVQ

As to `COc1cc(OC)c(C(=O)CCCN2CCCC2)c(OC)c1`, the max response was -3.27% (inactive) in test [1], 4.14% (inactive) in [2] and -5.06% (inactive) in test [3]. The Potency result in test [4], in test [11], in test [12], in test [13], in test [14] and in test [15] was “inactive” in each case. Also, in [5], the parasite growth, % of DMSO control was determined as 90.8%. Besides, the parasite growth remaining, % of DMSO control (lower = more inhibition) in test [6] turned out to be 120%. The compound also yielded a parasite growth, % of control (lower = inhibition) in test [7] of 38.2%. The compound also came in with a growth, % of control in test [8] of 75.7%. Moreover, the cell viability, % of control (lower = more cytotoxic) in [9] was 165%. The viability (% of control) in [10] came to 101%.
`O=c1oc2cc(O)ccc2s1`: the parasite growth, % of DMSO control in test [5] is 85.1%. Besides, in test [6], the parasite growth remaining, % of DMSO control (lower = more inhibition) came to 123%. In test [7], this compound returned a parasite growth, % of control (lower = inhibition) of 54.9%. The compound also yielded a growth, % of control in [8] of 99.9%. In addition, the cell viability, % of control (lower = more cytotoxic) in test [9] came out at 68.5%. In addition, the viability (% of control) in test [10] was 92.8%. Also, the Potency was 11.8 µM (active) in test [11], 16.6 µM (active) in [13], 18.7 µM (active) in [14] and 13.2 µM (active) in test [15]. Besides, the Potency result in [12] was “inactive”.
On to `C[C@@H](c1ncncc1F)[C@](O)(Cn1cncn1)c1ccc(F)cc1F`, for which, in test [9], the cell viability, % of control (lower = more cytotoxic) is 56.5%. In addition, in test [10], the viability (% of control) stood at 55.6%. The Potency entry in test [11], in test [12], in [13] and in test [14] was “inactive” throughout.
In test [5], `Clc1ccc2c(N3CCN(CCCN4CCN(c5ccnc6cc(Cl)ccc56)CC4)CC3)ccnc2c1` showed a parasite growth, % of DMSO control of 18.8% [at 9.64 µM]. Also, in test [6], the parasite growth remaining, % of DMSO control (lower = more inhibition) turned out to be 9.96% [at 9.64 µM]. In addition, the parasite growth, % of control (lower = inhibition) in [7] came out at 21.1% [at 9.64 µM]. In test [8], this compound came in with a growth, % of control of 14.1% [at 9.64 µM]. Further, in [9], the cell viability, % of control (lower = more cytotoxic) worked out at 88.7% [at 23.2 µM]. For the same compound, the viability (% of control) in [10] is 112% [at 23.2 µM]. In addition, the Potency result in test [11], in test [12], in [13], in [14] and in test [15] was “inactive” in each case.
In the case of `CC1(C)C(=O)N(CCN2CCC(C(=O)c3ccc(F)cc3)CC2)c2ccccc21`, the result in [16], in test [17] and in [18] was inactive. Further, the max response in test [2] is 6.71% (inactive). In [5], this compound yielded a parasite growth, % of DMSO control of 49%. Moreover, the parasite growth remaining, % of DMSO control (lower = more inhibition) in [6] came out at 15.4%. Besides, in [7], the parasite growth, % of control (lower = inhibition) was 26.2%. This compound had a growth, % of control in [8] of 34.5%. In test [9], the cell viability, % of control (lower = more cytotoxic) was determined as 37.4%. Moreover, the viability (% of control) in test [10] turned out to be 85.6%. Besides, the Potency entry in test [11], in test [12], in [13], in test [14] and in test [15] was “inactive” each time.
